Data reported in PubChem BioAssay AID492996 (Johns Hopkins Ion Channel Center, 2010).
Measured potencies and affinities stand elsewhere. Calls of active or inactive are those of the source.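 How the source made its calls: active means peak inhibition of the TRPC4 channel signal over 30% at some dose, with a fitted dose response curve; inactive means no inhibition or no dose response curve.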

Biological target: Short transient receptor potential channel 4 (Mus musculus) (UniProt Q9QUQ5)
Assay: mouse TRPC4 block via Gq-coupled stimulation – cell-based, acetylcholine stimulus, HEK293 TRPC4, Fluo-4, SAR follow-up (AID 492996)
Details: HEK293 TRPC4 cells, ACh-evoked Fluo-4 calcium flux; series mostly up to 20 µM

Short transient receptor potential channel 4 (Mus musculus), sequence (Q9QUQ5 whole entry, looked up): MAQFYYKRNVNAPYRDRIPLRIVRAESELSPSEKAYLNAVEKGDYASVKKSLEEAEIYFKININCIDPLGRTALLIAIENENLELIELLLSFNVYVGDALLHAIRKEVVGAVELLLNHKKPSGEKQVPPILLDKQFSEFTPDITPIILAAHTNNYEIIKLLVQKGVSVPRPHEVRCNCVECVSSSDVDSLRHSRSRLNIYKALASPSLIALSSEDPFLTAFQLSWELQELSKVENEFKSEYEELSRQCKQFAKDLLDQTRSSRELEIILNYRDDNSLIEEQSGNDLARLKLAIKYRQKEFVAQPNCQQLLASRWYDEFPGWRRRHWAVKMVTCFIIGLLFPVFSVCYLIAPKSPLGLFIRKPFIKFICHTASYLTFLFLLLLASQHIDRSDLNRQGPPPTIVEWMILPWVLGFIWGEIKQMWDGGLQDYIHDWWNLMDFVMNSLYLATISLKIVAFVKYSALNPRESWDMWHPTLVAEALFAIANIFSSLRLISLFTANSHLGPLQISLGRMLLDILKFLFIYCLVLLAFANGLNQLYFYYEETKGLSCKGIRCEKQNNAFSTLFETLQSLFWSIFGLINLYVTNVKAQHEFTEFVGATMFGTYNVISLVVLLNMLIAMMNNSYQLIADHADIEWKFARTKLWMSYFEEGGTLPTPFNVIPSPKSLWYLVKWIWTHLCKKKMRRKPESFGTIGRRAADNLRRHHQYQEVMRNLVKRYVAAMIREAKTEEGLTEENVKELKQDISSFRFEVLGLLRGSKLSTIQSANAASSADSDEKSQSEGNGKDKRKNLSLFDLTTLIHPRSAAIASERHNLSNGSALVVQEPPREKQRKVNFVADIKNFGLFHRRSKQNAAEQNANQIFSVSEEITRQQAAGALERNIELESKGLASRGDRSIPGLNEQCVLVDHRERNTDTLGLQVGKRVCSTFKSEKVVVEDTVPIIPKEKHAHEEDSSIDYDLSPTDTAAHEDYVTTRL

Row | SMILES | outcome
1 | COc1ccccc1N1CCN(c2cc(C)c3ccccc3n2)CC1 | inactive
2 | FC(F)(F)c1cc(N2CCCCCC2)nc2ccccc12 | inactive
3 | COCCN(C)c1cc(C)c2ccccc2n1 | inactive
4 | COc1ccc(N2CCN(c3cc(C)c4ccccc4n3)CC2)cc1 | inactive
5 | Cc1cc(N2CC(C)CC(C)C2)nc2ccccc12 (stereo unspecified) | inactive
6 | Cc1cc(N2CCOCC2)nc2ccccc12 | inactive
7 | Cc1cc(N2CCC(N3CCOCC3)CC2)nc2ccccc12 | inactive
8 | Cc1ccnc(N2CCCCCC2)n1 | inactive
9 | Cc1cc(N2CCOc3ccccc32)nc2ccccc12 | inactive
10 | Cc1cc(N2CCCC(O)C2)nc2ccccc12 (stereo unspecified) | inactive
11 | c1ccc(-c2cc(N3CCCCCC3)nc3ccccc23)cc1 | inactive
12 | Cc1ccc2nc(N3CCCCCC3)cc(C)c2c1 | inactive
13 | Cc1cc(N(C)CCN(C)C)nc2ccccc12 | inactive
14 | Cc1ccnc(N2CCCCCC2)c1 | inactive
15 | Cc1cc(N2CCN(c3ncccn3)CC2)nc2ccccc12 | inactive
16 | CCN(CC)c1cc(C)c2ccccc2n1 | inactive
17 | Cc1cc(N2CCCCCC2)nc2c(C)cccc12 | inactive
18 | Cc1cc(N2CCCCCC2)nc2ccc(F)cc12 | inactive
19 | Cc1cc(N2CCN(CC3CCCO3)CC2)nc2ccccc12 (stereo unspecified) | inactive
20 | Cc1cc(N2CCN(c3ccccc3C#N)CC2)nc2ccccc12 | inactive
21 | CCc1ccc2nc(N3CCCCCC3)cc(C)c2c1 | inactive
